High-throughput results from PubChem.
An excerpt weighted towards active compounds, which were near 4.1% of everything screened.
Mdm2-MdmX inh = inhibitors of human Mdm2-MdmX association, primary screen, cell-based, luminescence, split luciferase, SaOS-2, uHTS; inhibition, % at 8 µM; SaOS-2 split-luciferase Mdm2/MdmX complementation; Protein Mdm4 (Homo sapiens) + E3 ubiquitin-protein ligase Mdm2 (Homo sapiens), …; 330,000 tested, 3% active;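 active = inhibition of at least 50% at 8 µM in the primary screen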
Target sequence (O15151 whole entry, looked up): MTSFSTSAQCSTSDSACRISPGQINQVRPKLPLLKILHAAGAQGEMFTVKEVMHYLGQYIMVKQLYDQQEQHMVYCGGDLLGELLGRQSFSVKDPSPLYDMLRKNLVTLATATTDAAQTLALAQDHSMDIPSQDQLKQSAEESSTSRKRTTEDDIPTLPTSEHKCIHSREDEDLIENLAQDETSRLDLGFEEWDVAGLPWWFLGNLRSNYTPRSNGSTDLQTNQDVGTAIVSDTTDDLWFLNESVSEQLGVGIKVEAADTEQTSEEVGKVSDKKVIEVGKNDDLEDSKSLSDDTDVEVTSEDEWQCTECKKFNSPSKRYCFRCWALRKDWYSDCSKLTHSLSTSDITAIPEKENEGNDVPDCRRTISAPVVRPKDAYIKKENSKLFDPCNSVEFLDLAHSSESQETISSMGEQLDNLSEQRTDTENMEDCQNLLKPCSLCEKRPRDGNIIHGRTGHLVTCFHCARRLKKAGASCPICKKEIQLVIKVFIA
Target sequence (Q00987 whole entry, looked up): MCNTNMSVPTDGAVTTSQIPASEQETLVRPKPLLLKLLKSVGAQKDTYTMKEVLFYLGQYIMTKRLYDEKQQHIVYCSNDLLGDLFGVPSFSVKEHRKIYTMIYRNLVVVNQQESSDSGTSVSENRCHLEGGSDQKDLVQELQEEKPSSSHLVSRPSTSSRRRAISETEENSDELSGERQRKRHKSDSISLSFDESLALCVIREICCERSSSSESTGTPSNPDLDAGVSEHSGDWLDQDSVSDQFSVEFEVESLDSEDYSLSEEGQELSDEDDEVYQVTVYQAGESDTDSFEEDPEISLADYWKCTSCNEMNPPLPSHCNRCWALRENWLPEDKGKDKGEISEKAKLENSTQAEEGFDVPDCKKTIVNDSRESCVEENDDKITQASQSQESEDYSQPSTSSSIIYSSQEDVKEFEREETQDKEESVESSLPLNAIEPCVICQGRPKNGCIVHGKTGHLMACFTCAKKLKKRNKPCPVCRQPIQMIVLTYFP
Beta cell apopt = inhibitors of cytokine-induced beta cell apoptosis, primary screen, luminescence; INS-1E cytokine-induced death, ATP luminescence, 48 h; percent of positive-control rescue, neutral wells zero; protection from apoptosis, % (no concentration beside the values); AID 435005, 2010; 300,000 tested, 0.8% active;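 active = Every replicate reaches about 75%, or at least half do and their mean reaches it too, limit read from the data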;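 note: 0% = cytokine-treated negative control wells and 100% = positive control rescue; higher means more ATP so stronger rescue from cytokine killing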
A1 inh = caspase 3/7 activation in MEF A1-2A-BIM cells, primary screen, A1 inhibitor project, cell-based, luminescence, HTS; Caspase-Glo 3/7 luminescence, 3 h; percent of clofoctol response, vehicle zero; caspase activation, % (no concentration beside the values); 330,000 tested, 0.066% active; AID 2462, 2010;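 active = over half of replicate activation scores above 10%, or exactly half above 10 with the replicate mean above 10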
CSC inhib = cancer stem cell viability inhibitors, primary screen, luminescence. cancer stem cell-like cells viability. inhibition, % at 7.5 µM. 300,000 tested, 1.1% active. AID 2717, 2010; in the data active = inhibition above about 75%; tested in HMLE shEcad cells
aSyn 5UTR inh = MLPCN primary screen, SNCA 5' untranslated region; alpha-synuclein 5'UTR reporter, inhibitor activity; inhibition, % (tested at 7.5 µM); 300,000 tested, 0.82% active; in the data active = inhibition above about 60%;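 note: H4 neuroglioblastoma cells stably carrying SNCA 5'UTR luciferase fusion; 0% = DMSO wells and 100% = positive control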
Mdm2 MdmX conf = Mdm2-MdmX complex disruptors, retested hits, confirmation, luminescence, single concentration | 10,000 tested, 55% active | shares compounds with Mdm2-MdmX inh | Mdm2-MdmX binding, luminescent assay | AID 489028, 2010 | inhibition, % at 8 µM; in the data active = inhibition above about 40%
Full FLuc ctr = full-length luciferase signal inhibition, confirmation, counter-screen for Mdm2/MdmX interaction inhibitor project, cell-based, single concentration, SaOS-2. SaOS-2 full-length luciferase counterscreen, luminescence. shares compounds with Mdm2-MdmX inh. inhibition, % at 8 µM. 6,200 tested, 77% active;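 active = mean inhibition at 8 µM reaching about 37%, which flags the compound as non-specific, limit read from the data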;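 note: p53-null SaOS-2 cells with luciferase driven by a doxycycline-inducible promoter; compound on cells about two nights before reading with doxycycline added after day one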
* = called active by the depositor; i = inactive; / = no result given.

SMILES	Mdm2-MdmX inh	Beta cell apopt	A1 inh	CSC inhib	aSyn 5UTR inh	Mdm2 MdmX conf	Full FLuc ctr
COc1cccc(NC(=O)C(=O)N/N=C/c2cc(C)n(-c3ccc(Cl)c(Cl)c3)c2C)c1	55*	3	-1	13	17	19	/
CC12CCC(=O)N1C(C(=O)Nc1ccc(SC(F)F)cc1)CS2 (centres undefined)	3	/	1	-9	-13	/	/
CCOC(=O)c1c(NC(=O)CSc2nnc(-c3c[nH]c4ccccc34)n2C)sc2c1CCCC2	61*	17	1	12	10	15	/
COC(C(=O)N1CCC(CCC(=O)Nc2ccccc2)CC1)c1ccccc1 (centres undefined)	-30	-1	0	-1	-31	/	/
CN(CC(=O)Nc1ccc(Cl)c(C(F)(F)F)c1)C(=O)C1CC(=O)N(CCc2ccccc2)C1 (centres undefined)	51*	/	/	/	/	42*	61*
COc1ccc(C(NC(C)=O)c2ccc3cccnc3c2O)c(OC)c1 (centres undefined)	74*	109*	-1	45	83*	71*	31
O=C(NCc1cccc(F)c1)c1ccc2nc(N3CCOCC3)sc2c1	6	-4	-1	2	11	/	/
CCOC(=O)c1ccc2ncc(C(=O)OCC)c(Nc3ccc(N4CCOCC4)cc3)c2c1	68*	33	-1	40	28	55*	55*
O=C(CN(c1cccc(C(F)(F)F)c1)S(=O)(=O)c1ccc(Cl)c([N+](=O)[O-])c1)NCc1ccc(F)cc1	100*	1	0	185*	7	39	95*
Cc1ccc(Cn2c(C(C)Nc3nc(-c4ccc(F)cc4)cs3)nc3cc(C(F)(F)F)ccc32)cc1 (centres undefined)	50*	-1	1	43	-18	-1	/
CCOc1cc(/C=N\NC(=O)Cc2ccccc2)ccc1OCC(=O)Nc1ccc(C)c(C)c1	94*	0	0	-21	/	75*	76*
C#CCOCCOCCOCCNc1nc(N2CCN(C(=O)CCCCCCCCCCNC(=O)[C@H](CCCCN)n3cc(CCO)nn3)CC2)nc(N2CCN(C(=O)CCCCCCCCCCNC(=O)[C@H](CCCCN)n3cc(CCO)nn3)CC2)n1	14	-3	3	7	/	/	/
CN(C)CCN(C(=O)CCS(=O)(=O)c1ccccc1)c1nc2c(F)cccc2s1	11	-6	0	-3	-3	/	/
O=Nc1c(O)n(Cc2ccc(Cl)cc2)c2ccccc12	51*	1	1	29	14	34	/
O=C(OCC(=O)c1ccc[nH]1)c1ccc(F)c(S(=O)(=O)N2CCOCC2)c1	-10	-5	0	-1	/	/	/
Cc1ccccc1OCCOC(=O)c1cc(S(=O)(=O)N2CCCCC2)ccc1N1CCOCC1	5	55	0	/	/	/	/
CN(c1cccc(Cl)c1)S(=O)(=O)c1cccc(C(=O)Nc2nc3ccccc3[nH]2)c1	81*	36	0	63	-26	36	58*
Cc1ccn2c(NCc3ccccc3)c(-c3cccc(SC4CCCCC4)c3)nc2c1	58*	-1	1	99*	/	-2	/
CCc1ccc(Nc2n[n+](-c3ccccc3)c(-c3c(Cl)cccc3Cl)s2)cc1	100*	108*	0	109*	10	96*	56*
COc1ccc(CC(=O)Nc2ccc(-c3nc4cc(C)ccc4o3)c(O)c2)cc1OC	92*	16	-1	-4	-56	47*	115*
Cc1ccc2occ(/C=N/NC(=O)c3ccccc3O)c(=O)c2c1	81*	42	0	-7	25	66*	46*
CCn1c2ccccc2c2cc(NC(=O)CSc3nnc(-c4cccc(Cl)c4)o3)ccc21	52*	3	0	8	-53	31	/
O=C(NC(NC(=S)Nc1ccc(Cl)cc1Cl)C(Cl)(Cl)Cl)c1cccc([N+](=O)[O-])c1 (centres undefined)	98*	97*	0	128*	-1	94*	22
Fc1ccc(Oc2nc(-c3ccccn3)nc3ccccc23)cc1	57*	77*	-1	-7	-95	5	/
O=C(c1nnsc1S(=O)(=O)c1ccc(Cl)cc1)N1CCOCC1	95*	/	/	/	-34	68*	19
SMILES	Mdm2-MdmX inh	Beta cell apopt	A1 inh	CSC inhib	aSyn 5UTR inh	Mdm2 MdmX conf	Full FLuc ctr
CC(=O)n1c2ccccc2c2ccccc21	2	/	0	-9	-7	/	/
COc1cccc(N2CC(O)=C(c3nc4ccccc4s3)C2=N)c1	70*	7	0	51	-21	57*	111*
CCN(CC)S(=O)(=O)c1cc(NC(=O)C2CSC3(C)CCC(=O)N23)ccc1C (centres undefined)	-29	0	1	/	/	/	/
CC(=O)c1ccccc1OCCOc1ccccc1C(C)=O	-16	/	-1	10	-2	/	/
O=C(CN1CCN(C(=O)C2CC2)CC1)Nc1ccc(Cl)cc1F	-33	/	/	/	/	/	/
CC1CN(CCc2ccccc2)c2nc3c(c(=O)n(CC(N)=O)c(=O)n3C)n2C1 (centres undefined)	12	-1	1	8	-10	/	/
N#C/C(=N\Nc1ccc(F)cc1)C(=O)C1CC1	17	6	-2	39	2	/	/
N/C(=N\OC(=O)C(c1ccccc1)c1ccccc1)c1ccccn1	77*	-2	-1	-15	-16	28	/
O=[N+]([O-])c1cc([N+](=O)[O-])c(Oc2cncc(Cl)c2)cc1NC1CCCCCCC1	74*	5	1	39	-30	40	83*
Cn1cc([N+](=O)[O-])c(C(=O)Nc2ccc(C(=O)N3CCCCC3)cc2)n1	27	-5	-2	/	-5	/	/
CCOC(=O)C(C)Oc1cccc2c(=O)n(CC(=O)NCc3ccccc3)ccc12 (centres undefined)	66*	13	0	43	73*	50*	67*
O=C(Nc1nc(-c2ccccn2)cs1)c1cccc(S(=O)(=O)N2CCOCC2)c1	77*	68	-1	35	/	79*	33
Clc1cccc(CSc2nnc(-c3cccnc3)n2Cc2ccco2)c1	-15	-7	1	-21	7	/	/
CC(=O)N(Cc1ccc(F)cc1)C1=C(NCCc2ccccc2)C(=O)c2ccccc2C1=O	80*	106*	0	-9	70*	85*	52*
CCOCc1nnc(NC(=O)C2CC(=O)N(CCc3ccc(F)cc3)C2)s1 (centres undefined)	9	-10	0	/	-3	/	/
CCCCc1c(C)nc2ccccc2c1SCCC(=O)O	1	2	-1	-1	1	/	/
COc1ccc(C(=O)c2coc3ccc(O)cc23)cc1	-167	0	-9	10	-8	/	/
Cn1c(=O)c2c(nc(Oc3ccc4c(c3)OCO4)n2Cc2ccc(Cl)cc2)n(C)c1=O	33	7	1	-2	26	/	/
